# Source: PubChem BioAssay (National Center for Advancing Translational Sciences (NCATS))
# An excerpt weighted towards active compounds, which were near 2.3% of everything screened.
# TDP-43 yeast inh: TDP-43 toxicity inhibition in yeast. Potency, µM (highest dose often 46.1 µM), hits mostly activators. TDP-43 expressing yeast growth rescue, BacTiter-Glo, 24 h. 1.8% of 410,000 active; note: nearly all actives have a fitted effect of over 50% in size
#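 Readout is BacTiter-Glo luminescence of cell growth, so inhibitors register as activators. TDP-43-expressing yeast at OD600=0.02 in galactose medium, after raffinose pregrowth to mid-log, were incubated with compound for 24 hr at 30 deg C.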
# Abeta rescue: A-beta toxicity reversal in yeast; yeast expressing A-beta42, growth rescue, OD600, 48 h; response scale: 0% DMSO, 100% iron-clioquinol control; Potency, µM (highest dose often 46.1 µM), actives largely listed as activators; 0.063% of 410,000 active; AID 1347071; note: nearly all actives have a fitted effect of over 55% in size
#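 Yeast A-beta toxicity model in growth medium with pinned compounds, 48 h at 30 C; growth read as absorbance at 600 nm. Normalized to FeCl3/clioquinol equimolar mix (positive) and DMSO (negative).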
# aSyn rescue: alpha-synuclein toxicity inhibition in yeast | Yeast expressing alpha-synuclein, growth rescue, BacTiter-Glo, 24 h | Potency, µM (titrated, usually from 46.1 µM), actives largely listed as activators | 0.14% of 370,000 active | AID 652106; note: nearly all actives have a fitted effect of over 65% in size
#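 Galactose-induced alpha-syn yeast (OD600=0.02, raffinose-pregrown) + pinned cpd, 24 hr, 30 deg C; growth by BacTiter-Glo luminescence. Growth restoration scores as activation.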
# FUS yeast rescue: rescues growth of FUS-expressing yeast. AID 1347120. Potency, µM (series often up to 76.6 µM), hits mostly activators. S. cerevisiae FUS-expressing, growth rescue, OD600, 24 h. 0.24% of 390,000 active; note: nearly all actives have a fitted effect of over 55% in size
#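 Restored growth of FUS-toxic S. cerevisiae, read as 600 nm absorbance after 24 h at 30C in galactose medium (starting OD 0.005). Controls CP55940 and DMSO.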
# pAkt inh: Akt phosphorylation inhibition; AID 651550; Neuro2A IGF-stimulated pAkt S473 HTRF, 20 min; stronger effect = lower value; 0.32% of 360,000 active; activity change, % for hits at 50 µM; in the data active = activity change below about -80%; inconclusive = mostly about -51% to -80%
#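 Single-point screen (50 µM final compound) in Neuro2A cells stimulated 20 min with 6 nM IGF at 37 deg C. After lysis, Ser473-phosphorylated Akt read by HTRF (ex 330 nm, em 615/665 nm) as the 665/615 ratio.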
# A number is an active result; - = inactive; ? = inconclusive; . = no result given; [ ] = another dose, or the depositor's remark. Unless noted, calls come from the whole dose curve; as a rule, active = well fitted curve in the direction sought with a large enough effect; inconclusive = small, poorly fitted or top-dose-only effect, or another doubt; inactive = no such curve, though single readings can be large; an effect the other way counts as inactive or inconclusive.
SMILES,TDP-43 yeast inh,Abeta rescue,aSyn rescue,FUS yeast rescue,pAkt inh
COc1ccc(-c2nn(C)c3sc(C(=O)N4CCN(c5ccccc5F)CC4)cc23)cc1OC,20µM,-,.,-,.
Oc1c(C=NCc2ccncc2)sc2ccccc12,-,-,-,-,-103.3%
Cc1ccc(-c2nc(C)c(CCNC(=O)c3ccccc3Br)s2)cc1,?,-,-,-,.
S=C(NCCCCNC(=S)NCc1ccccc1)NCc1ccccc1,-,-,-,-,-
NC(=S)N/N=C\c1ccc(-c2cccc(Cl)c2Cl)o1,?,?,-,-,-122%
CCn1nc(C)c(/C=N/NC(=O)c2ccc3c(c2)c(C)c(C)n3Cc2ccccc2)c1C,-,-,-,11.2µM,-
COc1ccccc1NC(=O)CSc1nnc(-c2cccc(Cl)c2)o1,18µM,-,.,-,.
COc1cccc(C2C=C(c3ccc(C)c(C)c3)Nc3nnnn32)c1OC (configuration not stated),-,-,.,-,.
S=C(NCCCCc1ccccc1)NCc1ccccc1,-,15.8µM,-,-,-
Cc1ccc(CN2C(=O)c3ccccc3C2C(=O)NC2CCCCCC2)cc1 (configuration not stated),-,-,.,-,.
CCN(C(=O)c1ccc2c(c1)N(Cc1cccc(Cl)c1)C(=O)c1ccccc1S2=O)c1ccccc1 (configuration not stated),-,-,.,32µM,.
CC1CCCCN1C(=O)c1ccc2c(c1)N(Cc1ccc(Cl)cc1)C(=O)c1ccccc1S2=O (configuration not stated),-,-,.,?,.
COc1ccc(NC(=O)CCn2c(=O)c3cccn3c3ccccc32)c(OC)c1,22.4µM,-,-,-,-
CC1CCCC(NC(=O)c2cccc(S(=O)(=O)N3CCN(c4ccccc4)CC3)c2)C1C (configuration not stated),-,-,-,-,-
Cc1ccccc1OCc1nnc(SCC(=O)Nc2ccc3c(c2)oc2ccccc23)n1C,-,-,-,-,-100%
Clc1ccc(-c2nc3ccc(Cl)cn3c2Cc2cccc(Cl)c2)cc1,25.1µM,-,-,?,-
Cc1ccccc1N1CCN(C(=S)c2ccccc2)CC1,11µM,-,-,.,-
COc1ccc(/C=N\NC(=S)SCN2C(=O)C3CCC(C)(C2=O)C3(C)C)cc1 (configuration not stated),?,-,?,-,-
CC(=O)c1ccc(NC(=O)CSc2nccn2Cc2ccc3c(c2)OCO3)cc1,-,-,.,-,.
Cc1cc(C)c(OCC(=O)OC(C)C(=O)N2CCc3ccccc32)c(C)c1 (configuration not stated),22µM,-,-,-,-
COC(=O)c1ccc(CNC(=O)CSc2nnc(COc3ccccc3)n2C)o1,-,-,-,-,-110%
c1ccc(CNc2ncnc3sc4c(c23)CCCC4)nc1,12.6µM,-,-,-,-
CCCCN(CC)CCNC(=O)c1cc2c(=O)oc3ccc(C)cc3c2s1,-,-,.,-,.
C=C1C=C(C(F)F)n2ncc(C(=O)N3CCc4ccccc4C3)c2N1,.,.,-,.,.
Cn1c(SCC(=O)Nc2nc3ccccc3s2)nnc1-c1ccccc1,-,-,-,?,-
SMILES,TDP-43 yeast inh,Abeta rescue,aSyn rescue,FUS yeast rescue,pAkt inh
CNCCCOc1ccc2c(c1)CCC2,-,-,-,-,-
Cn1c(SCc2ccccc2Cl)nnc1-c1cnccn1,11.2µM,-,-,-,-
CC(C)CCNC(=O)C1CCN(c2nc3ccc(Cl)cc3[nH]2)CC1,-,-,.,-,.
O=C(NNC(=O)C(Cl)Cl)c1cnn(-c2ccccc2)c1C(F)(F)F,-,-,15.8µM,-,-
CNC(=O)c1ccc(CSc2nc3ccncc3n2Cc2ccc(C)cc2)cc1,-,-,.,-,.
COc1ccc2nc3oc(C(=O)N4CC(C)CC(C)C4)cc3cc2c1 (configuration not stated),12.6µM,-,-,-,-
CC1CCN(c2nn3c(=O)c(C(=O)NCCc4ccccc4)cnc3s2)CC1,13µM,-,.,-,.
COc1cc(OC)c(OC)cc1/C=C1\CC(C)C/C(=C\c2cc(OC)c(OC)cc2OC)C1=O (configuration not stated),-,-,-,25µM,-
CCOc1ccccc1CNC(=O)c1cccc(NC(=O)c2nsc3ccccc23)c1,-,-,.,-,.
Cc1cccc(NC(=O)c2ccc(COc3ccc(Cl)cc3Cl)o2)n1,18µM,-,-,?,-128%
Cc1ccc(-n2ccnc(NCc3ccccc3)c2=O)cc1C,32µM,-,.,-,.
O=C(OCC(=O)c1c[nH]c2ccccc12)c1cncc(Br)c1,11µM,-,-[1.84 µM],-,-
Cc1ccc(-c2ccc(/C=N/NC(N)=S)o2)cc1,?,?,-,-,-
O=C1CC(c2cc(F)cc(F)c2)c2cc3c(cc2N1)OCO3 (configuration not stated),-,-,.,-,.
Cc1csc(NC(=O)CSc2nnnn2C)n1,-,-,-,-,-116.9%
C=C(C)c1cccc(C(C)(C)NC(=O)Nc2cc(C)ccn2)c1,-,-,-,.,-
CC(C)C1OC(CCc2ccccc2)Cc2[nH][nH]c(=O)c21 (configuration not stated),-,-,-,-,-
O=S(Cc1ccc(Br)cc1)Cc1nnc(SCc2ccc(Br)cc2)n1-c1ccccc1 (configuration not stated),?,?,?,.,-
COc1ccc(OC)c(CNS(=O)(=O)c2cc(-c3onc(C)c3C)ccc2C)c1,-,-,.,-,.
COc1ccc(S(=O)(=O)NCc2cccn2Cc2cccc(C)c2)cc1OC,35.5µM,-,.,-,.
COc1cc(OC)cc(C(=O)NC(=S)NNC(=O)Cc2cccs2)c1,12.6µM,-,?,-,-
CC(C)(C)Nc1nc(Cl)nc(Nc2ccccc2)n1,28.2µM,-,-,-,-
CC(C)(C)C(=O)NCC(c1ccc2c(c1)OCO2)N1CCOCC1 (configuration not stated),-,-,.,-,.
O=C(NCc1ccc2c(c1)OCO2)c1ccc2c(c1)N(Cc1ccccc1F)C(=O)c1ccccc1S2=O (configuration not stated),-,-,.,?,.
CCOc1ccc2c(c1)c(=O)c(C(=O)c1ccccc1)cn2Cc1ccccc1,-,-,.,-,.
CCCN1CCN(CCNC(=O)Nc2cc(Cl)c(OC)cc2OC)CC1,-,-,.,-,.
